Assay in all cases: log2 fold change, soluble protein after heating vs DMSO (PISA); higher = thermal stabilisation; K562 cells, 10 uM, 30 min; active = over 0.2 and 3.5 SD of the protein, either way, in both replicates (recomputed)
Compound in test [1]: CC[C@@H]1C(=O)N(C)c2cnc(Nc3ccc(C(=O)NC4CCN(C)CC4)cc3OC)nc2N1C1CCCC1
The gist of the method:
(§1)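 Soluble protein was quantified by TMTpro 16plex LC-MS/MS after channel sums were equalised. It was obtained as the supernatant after 21,000xg for 90 min from pooled aliquots of K562 cells (2×10^6 cells/mL, 10 μM compound, 30 min) heated for 3 min across 48°C-58°C and extracted in PBS with 0.5% NP-40 at 4°C. Thermal stability values are relative to control samples and come from duplicates. They are given as log2 fold changes.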

Compound in test [2]: CC[C@@H]1C(=O)N(C)c2cnc(Nc3ccc(C(=O)N[C@H]4CC[C@H](N5CCN(CC6CC6)CC5)CC4)cc3OC)nc2N1C(C)C [volasertib]
In short, it runs like this:
as §1

Compound in test [3]: CC[C@H](C)[C@@H](C(=O)N[C@@H]([C@@H](C)O)C(=O)N[C@@H](CC(C)C)C(=O)[C@]1(CO1)C)NC(=O)[C@H]([C@@H](C)CC)N(C)C(=O)C [epoxomicin]
In short, it runs like this: as §1

Compound in test [4]: CCn1c(C(=O)N(C2CC2)C2CC2)cc2c3c(ncn3C)c(Nc3cc(C)n(C)n3)nc21
The gist of the method: as §1

Compound in test [5]: CCn1cc(-c2ccnc3[nH]c(-c4cccc(CN(C)C)c4)cc23)c(-c2ccc(NC(=O)N(C)C)cc2)n1
The gist of the method: as §1

Compound in test [6]: CN(C)CC(=O)Nc1ccc2[nH]c(=O)c3ccccc3c2c1
The gist of the method: as §1

Compound in test [7]: CN(CCOC1=CC=C(C=C1)C[C@H]2C(=O)NC(=O)S2)C3=CC=CC=N3 (racemic) [rosiglitazone]
In short, it runs like this:
as §1

Compound in test [8]: CN1C2=C(C3=C1C(=O)N(N=C3)CC4=CC(=CC=C4)N)SC(=C2)S(=O)C
The gist of the method:
as §1

Compound in test [9]: CN1CCC(CNc2ccc3ncc(-c4cccc(OC(F)(F)F)c4)n3n2)CC1
In short, it runs like this: as §1

Compound in test [10]: CN1CCN(CCOc2cc(OC3CCOCC3)c3c(Nc4c(Cl)ccc5c4OCO5)ncnc3c2)CC1 [saracatinib]
In short, it runs like this: as §1

Compound in test [11]: CN1CCN(c2nc(C3=C(c4c[nH]c5ccccc45)C(=O)NC3=O)c3ccccc3n2)CC1 [sotrastaurin]
In short, it runs like this: as §1

Compound in test [12]: CN1CC[C@H](c2c(O)cc(O)c3c(=O)cc(-c4ccccc4Cl)oc23)[C@H](O)C1 [alvocidib]
In short, it runs like this: as §1

Compound in test [13]: CN1CCc2c(c3ccccc3n2Cc2ccc(C(=O)NO)cc2)C1 [Tubastatin A]
In short, it runs like this:
as §1

Compound in test [14]: CNC(=O)C1=CC=CC=C1NC2=NC(=NC=C2Cl)NC3=C(C=C(C=C3)N4CCOCC4)OC
The gist of the method: as §1

Compound in test [15]: CNC(=O)c1ccc(Nc2ncc(C(F)(F)F)c(NCc3nccnc3N(C)S(C)(=O)=O)n2)cc1 [defactinib]
In short, it runs like this:
as §1

Compound in test [16]: CNCc1ccc(-c2[nH]c3cc(F)cc4c3c2CCNC4=O)cc1 [rucaparib]
The gist of the method:
as §1

Compound in test [17]: CNc1nc(-c2ccc3c(N)n[nH]c3c2)cc(N2C[C@@H](C(=O)NC3CCCCC3)CC[C@H]2C)n1
The gist of the method: as §1

Compound in test [18]: COC(=O)N[C@@H](C)CNc1nccc(-c2cn(C(C)C)nc2-c2cc(Cl)cc(NS(C)(=O)=O)c2F)n1 [encorafenib]
The gist of the method: as §1

Compound in test [19]: COC(=O)[C@H](CCSC)NC(=O)C1=C(C=C(C=C1)NC[C@H](CS)N)C2=CC=CC=C2
In short, it runs like this: as §1

Compound in test [20]: CC[C@H](C)N1C=C(C2=C(C=C(C=C21)C3=CN=C(C=C3)N4CCNCC4)C(=O)NCC5=C(C=C(NC5=O)C)C)C
In short, it runs like this: as §1

Targets with a hit are over-represented here; the source holds about 7,900 in all. About 0.6% of all pairs of compound and target were hits. A number with no mark means an inactive call.

Sequence of UniProt P02749 (P02749 whole entry, looked up): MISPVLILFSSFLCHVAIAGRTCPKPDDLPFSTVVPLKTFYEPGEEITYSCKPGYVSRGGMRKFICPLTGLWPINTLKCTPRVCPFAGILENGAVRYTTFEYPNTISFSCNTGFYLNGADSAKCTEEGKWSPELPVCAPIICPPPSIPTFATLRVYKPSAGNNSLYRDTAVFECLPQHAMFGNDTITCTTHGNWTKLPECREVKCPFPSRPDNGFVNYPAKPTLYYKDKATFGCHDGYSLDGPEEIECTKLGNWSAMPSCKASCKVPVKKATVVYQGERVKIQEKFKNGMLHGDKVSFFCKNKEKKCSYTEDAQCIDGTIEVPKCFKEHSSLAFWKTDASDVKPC
Sequence of UniProt Q8NFV4 (Q8NFV4 whole entry, looked up): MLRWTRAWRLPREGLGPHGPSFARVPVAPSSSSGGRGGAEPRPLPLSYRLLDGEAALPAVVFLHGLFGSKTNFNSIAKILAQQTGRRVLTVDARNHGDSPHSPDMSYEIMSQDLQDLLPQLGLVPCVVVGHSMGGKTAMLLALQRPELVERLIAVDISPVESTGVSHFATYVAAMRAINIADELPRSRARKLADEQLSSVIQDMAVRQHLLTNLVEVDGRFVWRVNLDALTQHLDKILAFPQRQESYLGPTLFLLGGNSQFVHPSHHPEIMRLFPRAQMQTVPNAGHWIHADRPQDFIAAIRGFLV
Sequence of UniProt P54252 (P54252 whole entry, looked up): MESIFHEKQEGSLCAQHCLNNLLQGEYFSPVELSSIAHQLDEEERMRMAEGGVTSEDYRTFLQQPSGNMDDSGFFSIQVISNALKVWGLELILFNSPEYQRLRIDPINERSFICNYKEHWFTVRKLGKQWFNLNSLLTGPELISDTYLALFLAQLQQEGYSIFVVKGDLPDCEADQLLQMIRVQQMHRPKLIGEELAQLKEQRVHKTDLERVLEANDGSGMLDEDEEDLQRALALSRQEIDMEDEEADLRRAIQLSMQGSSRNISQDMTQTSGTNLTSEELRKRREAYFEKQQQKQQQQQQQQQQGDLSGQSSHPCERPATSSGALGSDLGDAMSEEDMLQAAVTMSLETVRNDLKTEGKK
Sequence of UniProt Q9UKV3 (Q9UKV3 whole entry, looked up): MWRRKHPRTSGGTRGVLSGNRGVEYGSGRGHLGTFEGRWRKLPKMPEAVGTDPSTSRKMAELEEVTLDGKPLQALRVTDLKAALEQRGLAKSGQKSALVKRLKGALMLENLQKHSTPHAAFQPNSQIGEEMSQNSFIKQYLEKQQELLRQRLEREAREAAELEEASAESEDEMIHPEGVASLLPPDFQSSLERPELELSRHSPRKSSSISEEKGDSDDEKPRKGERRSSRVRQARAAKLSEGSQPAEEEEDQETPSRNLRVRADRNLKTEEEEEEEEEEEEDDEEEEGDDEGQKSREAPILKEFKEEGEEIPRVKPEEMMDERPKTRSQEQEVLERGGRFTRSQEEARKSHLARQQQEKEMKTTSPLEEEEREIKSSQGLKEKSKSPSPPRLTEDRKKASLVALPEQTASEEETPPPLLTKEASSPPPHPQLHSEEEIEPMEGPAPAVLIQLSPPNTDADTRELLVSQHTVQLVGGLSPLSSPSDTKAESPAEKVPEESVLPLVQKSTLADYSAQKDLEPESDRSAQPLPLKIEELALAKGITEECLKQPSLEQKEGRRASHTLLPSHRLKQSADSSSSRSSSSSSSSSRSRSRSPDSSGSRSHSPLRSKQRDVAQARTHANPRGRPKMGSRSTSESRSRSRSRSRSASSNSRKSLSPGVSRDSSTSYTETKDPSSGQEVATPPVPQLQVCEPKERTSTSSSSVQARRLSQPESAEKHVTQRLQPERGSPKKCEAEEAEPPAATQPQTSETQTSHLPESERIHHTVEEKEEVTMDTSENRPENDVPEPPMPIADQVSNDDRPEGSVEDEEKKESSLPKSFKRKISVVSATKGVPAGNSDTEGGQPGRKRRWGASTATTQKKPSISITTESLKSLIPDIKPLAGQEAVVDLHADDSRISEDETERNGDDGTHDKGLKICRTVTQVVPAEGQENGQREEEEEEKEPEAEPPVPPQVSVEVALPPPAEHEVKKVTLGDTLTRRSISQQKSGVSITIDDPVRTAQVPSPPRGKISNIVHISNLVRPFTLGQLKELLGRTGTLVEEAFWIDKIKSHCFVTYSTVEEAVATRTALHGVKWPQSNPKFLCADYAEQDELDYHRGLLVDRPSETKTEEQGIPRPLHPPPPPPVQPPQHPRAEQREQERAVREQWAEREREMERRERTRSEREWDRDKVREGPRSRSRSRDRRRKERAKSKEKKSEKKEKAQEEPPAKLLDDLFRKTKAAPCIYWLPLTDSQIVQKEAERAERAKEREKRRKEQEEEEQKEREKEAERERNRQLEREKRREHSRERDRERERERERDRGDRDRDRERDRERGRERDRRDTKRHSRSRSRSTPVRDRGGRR
Sequence of UniProt Q9NWX5 (Q9NWX5 whole entry, looked up): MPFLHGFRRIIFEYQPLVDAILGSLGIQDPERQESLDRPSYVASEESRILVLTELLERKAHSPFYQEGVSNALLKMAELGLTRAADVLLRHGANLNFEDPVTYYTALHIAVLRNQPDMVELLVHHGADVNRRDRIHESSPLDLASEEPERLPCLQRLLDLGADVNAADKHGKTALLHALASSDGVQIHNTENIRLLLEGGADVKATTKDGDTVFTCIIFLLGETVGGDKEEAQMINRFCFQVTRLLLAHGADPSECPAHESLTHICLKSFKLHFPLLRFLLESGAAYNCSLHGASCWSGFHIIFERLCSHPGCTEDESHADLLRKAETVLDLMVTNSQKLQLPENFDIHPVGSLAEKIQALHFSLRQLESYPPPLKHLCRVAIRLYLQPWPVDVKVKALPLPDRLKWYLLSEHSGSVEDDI
Sequence of UniProt P18846 (P18846 whole entry, looked up): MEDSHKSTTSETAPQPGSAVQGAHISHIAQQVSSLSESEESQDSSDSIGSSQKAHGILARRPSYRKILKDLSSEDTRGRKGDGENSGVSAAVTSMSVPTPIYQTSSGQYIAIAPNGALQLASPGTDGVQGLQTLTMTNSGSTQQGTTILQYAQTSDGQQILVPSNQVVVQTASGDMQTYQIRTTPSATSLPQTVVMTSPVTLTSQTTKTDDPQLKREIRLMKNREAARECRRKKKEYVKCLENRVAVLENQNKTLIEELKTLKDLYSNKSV
Sequence of UniProt Q92934 (Q92934 whole entry, looked up): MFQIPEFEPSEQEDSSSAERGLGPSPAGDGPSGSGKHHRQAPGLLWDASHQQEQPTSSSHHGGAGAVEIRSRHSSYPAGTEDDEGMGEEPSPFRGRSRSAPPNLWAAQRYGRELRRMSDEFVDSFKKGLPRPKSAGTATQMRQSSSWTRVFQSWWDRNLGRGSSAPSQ
Sequence of UniProt Q9H0E9 (Q9H0E9 whole entry, looked up): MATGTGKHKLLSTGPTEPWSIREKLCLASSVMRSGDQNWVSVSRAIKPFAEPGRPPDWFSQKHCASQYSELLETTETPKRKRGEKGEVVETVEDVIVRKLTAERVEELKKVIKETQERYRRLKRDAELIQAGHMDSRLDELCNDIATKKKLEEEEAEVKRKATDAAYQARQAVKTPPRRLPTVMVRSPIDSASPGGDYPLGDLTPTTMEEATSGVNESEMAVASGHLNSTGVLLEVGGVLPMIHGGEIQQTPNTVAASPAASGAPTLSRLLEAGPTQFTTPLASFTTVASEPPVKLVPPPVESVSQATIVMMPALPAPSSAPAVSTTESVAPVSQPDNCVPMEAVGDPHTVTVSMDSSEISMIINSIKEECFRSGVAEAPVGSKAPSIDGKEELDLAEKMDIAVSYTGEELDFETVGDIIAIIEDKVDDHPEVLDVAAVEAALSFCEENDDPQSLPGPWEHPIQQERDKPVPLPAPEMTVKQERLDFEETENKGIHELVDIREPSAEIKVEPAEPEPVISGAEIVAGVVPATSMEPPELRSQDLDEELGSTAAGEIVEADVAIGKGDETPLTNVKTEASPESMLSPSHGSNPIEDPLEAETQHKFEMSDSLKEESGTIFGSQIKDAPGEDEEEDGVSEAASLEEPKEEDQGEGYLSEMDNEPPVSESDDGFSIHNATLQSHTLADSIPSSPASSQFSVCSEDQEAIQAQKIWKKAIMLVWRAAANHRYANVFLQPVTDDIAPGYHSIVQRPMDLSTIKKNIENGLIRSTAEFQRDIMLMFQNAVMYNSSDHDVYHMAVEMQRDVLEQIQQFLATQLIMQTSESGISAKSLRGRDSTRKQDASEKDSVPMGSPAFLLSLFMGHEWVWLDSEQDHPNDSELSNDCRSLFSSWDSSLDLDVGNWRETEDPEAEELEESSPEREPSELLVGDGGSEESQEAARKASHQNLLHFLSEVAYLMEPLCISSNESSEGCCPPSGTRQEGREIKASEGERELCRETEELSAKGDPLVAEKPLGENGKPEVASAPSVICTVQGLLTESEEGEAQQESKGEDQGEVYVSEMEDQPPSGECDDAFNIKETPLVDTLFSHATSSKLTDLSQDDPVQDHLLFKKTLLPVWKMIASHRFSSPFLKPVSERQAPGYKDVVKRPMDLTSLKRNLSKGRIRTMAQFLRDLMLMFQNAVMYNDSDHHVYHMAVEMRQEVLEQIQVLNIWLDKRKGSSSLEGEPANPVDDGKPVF

Regarding BRD8 isoform 2 (UniProt Q9H0E9), the log2 fold change in test [1] was 0.036; in [2], 0.025; in test [3] it was -0.105; in test [4] it was -0.045; in test [5] it was 0.219; in test [6], 0.432 (active). Besides, the log2 fold change in test [7] is -0.018; in [8], 0.087; in test [9], -0.327; in test [10] it was -0.06; in test [11], 0.058; in test [12], 0.012. The log2 fold change in test [13] is -0.296; in [14], 0; in test [15] it was -0.064; in [16], -0.015; in test [17], -0.021; in [18], 0.028. In addition, the log2 fold change in test [19] is 0.145.

As for ABHD11 (UniProt Q8NFV4), the log2 fold change was -0.077 in test [1]; -0.127 in [2]; -0.003 in test [20]; 0.272 in [3]; 0.045 in test [4]; 0.086 in test [5]. In addition, the log2 fold change in test [6] is 0.007; in [7], -0.016; in test [8], -0.033; in test [9], -0.126; in [10] it was -0.022; in [12], -0.066. For the same target, the log2 fold change in test [13] was 0.096; in test [14], 0.05; in test [15], -0.114; in test [16] it was 0.02; in test [17] it was -0.102; in test [18], 0.004. Further, the log2 fold change in [19] is -0.095.

Take BAD (UniProt Q92934): the log2 fold change in test [1] was -0.043; in test [2], 0.038; in test [20] it was 0.085; in test [3], -0.086; in test [4], 0.014; in test [5], 0.022. The log2 fold change in test [6] is -0.125; in test [7], 0.059; in test [8] it was -0.069; in test [9], -0.006; in test [10], 0.021; in test [11], 0.273. The log2 fold change is 0.005 in test [12]; -0.032 in test [14]; 0.03 in [15]; 0.032 in test [16]; -0.016 in [17]; -0.047 in test [18]. The log2 fold change in [19] was -0.004.

For the target ATXN3 isoform 1 (UniProt P54252), the log2 fold change in test [1] was -0.371; in test [2] it was -0.401 (active); in [20], 0.099; in test [4] it was 0.011; in [5] it was -0.016; in [6], -0.083. For the same target, the log2 fold change in test [7] is -0.039; in test [9] it was -0.015; in test [12] it was -0.109; in [13] it was 0.138; in test [14] it was -0.03; in test [15], -0.119. In addition, the log2 fold change in test [16] was -0.015; in [18] it was 0.085; in [19], 0.018.

Regarding ACIN1 (UniProt Q9UKV3), the log2 fold change was -0.017 in [1]; -0.056 in test [2]; -0.012 in [20]; -0.048 in [3]; -0.057 in test [4]; 0.004 in [5]. For the same target, the log2 fold change in test [6] is -0.034; in test [7], 0.008; in test [8], -0.021; in test [9], -0.097; in test [10], -0.027; in [11], -0.01. Also, the log2 fold change was -0.057 in test [12]; 0.032 in test [13]; -0.165 in test [14]; -0.253 (active) in test [15]; -0.017 in test [16]; -0.054 in test [17]. The log2 fold change in [18] is -0.038; in test [19] it was 0.003.

Take ASB6 (UniProt Q9NWX5): the log2 fold change in [1] is 0.047; in test [2] it was -0.321; in test [20] it was 0.028; in test [3], -0.094; in [4], -0.016; in test [5], -0.076. Besides, the log2 fold change in [6] is 0.041; in test [7], 0.067; in test [9] it was -0.083; in test [11], -0.029; in [14], -0.078; in test [15], -0.033. Further, the log2 fold change in test [16] is 0.124; in test [18] it was -0.094; in test [19], 0.031.

In the case of APOH (UniProt P02749), the log2 fold change in [1] is -0.397; in test [2], -0.443; in test [20], -0.167; in [4], -0.171; in test [5] it was 0.078; in [6], -0.141. Moreover, the log2 fold change in test [7] is -0.048; in test [8], 0.48; in test [9], 0.077; in test [10] it was 0.097; in test [11] it was 0.317; in [12] it was 0.371. For the same target, the log2 fold change in [13] was -0.128; in test [14], -0.032; in [15], -0.042; in test [16] it was -0.13; in [17], -0.391; in test [18], 0.041. Moreover, the log2 fold change in test [19] was -0.021.

As to ATF1 (UniProt P18846), the log2 fold change in [1] is 0; in test [2] it was 0.109; in test [20], -0.065; in test [3] it was 0.17; in [4] it was 0.005; in test [5], 0.035. The log2 fold change in test [6] was 0.002; in test [7], -0.104; in test [9] it was -0.002; in test [11] it was -0.098; in [12], 0.081; in test [13], -0.068. Also, the log2 fold change is -0.052 in test [14]; 0.045 in test [15]; -0.128 in test [16]; -0.07 in [18]; 0.024 in test [19].

(Values after the supplement of paper PMC10849652.)
